gsp ag = qHTS for Agonist of gsp, the Etiologic Mutation Responsible for Fibrous Dysplasia/McCune-Albright Syndrome: qHTS; gsp mutant cells, cAMP HTRF, 30 min; Potency, µM (series often up to 76.9 µM), hits mostly activators; 340,000 compounds, 0.13% hits; AID 624287, 2012; active = well fitted activation curve with a large enough effect; inconclusive = small, poorly fitted or top-dose-only effect, or another doubt; inactive = no such curve, though single readings can be large or run the other way; cell line not stated here;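 also: phosphodiesterase inhibitor Ro 20-1724 added with compounds to block cAMP breakdown; nearly all actives have a fitted effect of over 60% in size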
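Cells stably selected in G418 were plated at 2000/well, grown 16-24 hr, then given compounds in DMSO with the PDE inhibitor […] (300 uM solution added) for 30 min at 37C; cAMP was read by HTRF.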
RXFP1 ag = qHTS Assay for Agonists of the Relaxin Receptor RXFP1. Potency, µM (titrated, usually from 57.5 µM), hits mostly activators. HEK293T-RXFP1 cAMP TR-FRET, 30 min; response scale: percent of porcine relaxin response, buffer zero. Relaxin receptor 1 (Homo sapiens), Q9HBX9. 370,000 compounds, 0.3% hits. AID 2676, 2010; also: nearly all actives have a fitted effect of over 60% in size
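cAMP rise read by TR-FRET after 30 min, 37C compound exposure (up to 58 uM) in RXFP1-transfected HEK293 cells with Ro 20174 present. EC50 from Hill-equation fits, with 29 nM porcine relaxin as 100% and buffer as basal.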
gsp antag = qHTS for Antagonists of gsp, the Etiologic Mutation Responsible for Fibrous Dysplasia/McCune-Albright Syndrome: qHTS | gsp-mutant cells, cAMP HTRF, 30 min | AID 624288, 2012 | Potency, µM (titrated, usually from 76.9 µM), most hits filed as inhibitors | 340,000 compounds, 0.4% hits; calls by dose curve; cell line not stated here;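 also: intracellular cAMP measured with PDE inhibitor Ro 20-1724 present during compound exposure; nearly all actives have a fitted effect of over 65% in size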
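Cells in G418 medium, seeded 16-24 h, 37C; buffer exchange to DPBS + 1 mM CaCl2, 0.5 mM MgCl2, 0.05% BSA; cpds in DMSO + […] (300 uM stock), 30 min 37C; HTRF cAMP detection.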
Luc counter = Counterscreen for Luciferase (Kinase-Glo TM) Inhibition | Luciferin 4-monooxygenase (Photuris pensylvanica), Q27757 | Kinase-Glo luciferase, ATP luminescence, 8 min | Potency, µM (top dose mostly 38.3 µM), actives largely listed as inhibitors | 200,000 compounds, 0.28% hits | AID 1379, 2008; also: nearly all actives have a fitted effect of over 60% in size
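Compound is pinned into ATP-containing buffer (10 uM ATP, imidazole pH 7.2, 7 mM MgCl2). Kinase-Glo luciferase reagent is then added. Light output is recorded following an 8-min room-temperature incubation.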
miR-21 reporter = qHTS Assay for Modulators of miRNAs and/orActivators of miR-21; 340,000 tested, under 10 active; AID 2288, 2010; HeLa miR-21 FLuc reporter, luciferase, 48 h; Potency, µM (titrated, usually from 38.3 µM), usual class: activators;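 also: miR-21 action dims this reporter so a rising signal means less miR-21 action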
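HeLa miR-21-FLuc reporter line, endogenous miR-21; 2000 cells/well in DMEM/10% FBS; compound titration up to ~40uM final, 48 h, 37 degree Celsius; luciferase detection reagent, 15 min lysis, CCD luminescence.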
RXFP1 antag = qHTS Assay for Antagonists of the Relaxin Receptor RXFP1; Relaxin receptor 1 (Homo sapiens), Q9HBX9; HEK293-RXFP1, relaxin-stimulated cAMP HTRF, 30 min; hits give low values; activity change, negative = inhibition, % at 57.5 µM; 350,000 compounds, 0.59% hits;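 active = activity change of -60% or lower, but not beyond a set lower limit; inconclusive = change between -60% and -40%, or beyond the set limit; inactive = change above -40%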
Hits are given with their value; . = inactive; ? = inconclusive; / = not tested or not shown; [ ] = another dose, or the depositor's remark. In the library only some 1% were active in any assay of this set; here they are far more common. Unless noted, calls follow the shape of the dose curve; as a rule, active = well fitted curve in the direction sought with a large enough effect; inconclusive = small, poorly fitted or top-dose-only effect, or another doubt; inactive = no such curve, though single readings can be large; an effect the other way counts as inactive or inconclusive.

SMILES | gsp ag | RXFP1 ag | gsp antag | Luc counter | miR-21 reporter | RXFP1 antag
Cc1cc(OC(C)C(=O)N(Cc2ccco2)Cc2ccccc2F)cc(C)c1Cl (stereo not drawn) | / | . | / | / | . | -72
O=C1/C(=C/c2cccnc2)SC(=S)N1Cc1ccco1 | . | / | 35µM | .[7.66 µM] | / | ?
CC(C)OC(=O)CNc1n[nH]c(=S)[nH]c1=O | .[15.4 µM] | 5µM | / | . | . | .
Cc1cc(C)c(NC(=O)c2ccc3c(c2)NC(=O)C(C)S3)c(C)c1 (stereo not drawn) | . | . | . | / | / | .
C=CCn1c(=O)n([C@@H]2O[C@H](CO)[C@@H](O)[C@H]2O)c2nc(N)[nH]c(=O)c21 | / | / | / | / | / | .
Clc1ccc2nc(N3CCCCC3)[nH]c2c1 | . | . | . | . | . | .
Cc1ccc(S(=O)(=O)c2nc(-c3cccs3)oc2SCC(=O)Nc2cc(C)cc(C)c2)cc1 | / | . | / | / | . | .
S=c1[nH]nc(-c2cccs2)n1/N=C/c1cn(-c2ccccc2)nc1-c1cccs1 | .[15.4 µM] | . | ? | / | . | -83
NCCNC(=O)Cc1ccc(NC(=O)Cc2ccc(Nc3ncnc4c3ncn4[C@@H]3O[C@H](CO)[C@@H](O)[C@H]3O)cc2)cc1 | / | 1.4µM | . | / | / | /
FC(F)Oc1ccc(-c2csc(=Nc3cccnc3)n2CC2CCCO2)cc1 (stereo not drawn) | . | . | . | . | . | .
CN1CCN(c2ccc(-c3cc(O)c4ncccc4c3)cc2)CC1 | / | . | / | / | / | /
COc1ccc(CCNC(=O)Cn2nnc(-c3cccc(C(F)(F)F)c3)n2)cc1OC | / | . | / | / | . | .
O=C(/C=C\Nc1ccc2c(c1)OCO2)c1cccs1 | .[15.4 µM] | . | / | 13µM | . | .
CC(C)CC(C)c1cc(N)nc2nc3ccccc3n12 (stereo not drawn) | .[15.4 µM] | . | . | . | . | -61
Cc1ccc(CNC(=O)CCCn2nc(C)n3ccnc3c2=O)cc1 | ? | 16µM | . | / | . | .
COc1ccccc1NC(=O)c1ccc2oc(=O)c(S(=O)(=O)c3ccccc3)cc2c1 | / | . | / | / | . | /
COc1cccc(CNCCSc2nnnn2-c2ccccc2)c1OC | / | . | / | / | . | .
Cc1ccc2c(C)cc(=S)[nH]c2c1 | 22µM | 28µM | . | . | . | .
CCCCC(O)(c1ccc(F)cc1)C(CN1CCOCC1)c1ccc(Cl)cc1 (stereo not drawn) | . | . | . | / | . | -77
Cc1cccc(NS(=O)(=O)c2cccc(C(=O)NCC(c3ccco3)N3CCCCC3)c2)c1 (stereo not drawn) | .[15.4 µM] | . | . | / | / | .
CS(=O)(=O)c1ccc(S(=O)CC(=O)OCc2ccccc2)c([N+](=O)[O-])c1 (stereo not drawn) | .[15.4 µM] | . | ? | . | ? | -108
Cc1ccc2nc(N)[nH]c(=O)c2c1Sc1ccncc1 | / | / | / | / | / | .
CCS(=O)(=O)c1ncc(Cl)c(C(=O)Nc2ccccc2)n1 | / | . | / | / | ? | -88
Cc1cccc(-n2c(-c3csc4ccccc34)n[nH]c2=S)c1 | . | . | . | . | . | -117
NC(=O)c1ccccc1N/C=C/C(=O)c1ccccc1 | ? | . | . | 11µM | . | .
SMILES | gsp ag | RXFP1 ag | gsp antag | Luc counter | miR-21 reporter | RXFP1 antag
Oc1ccc(N=Nc2nc(-c3ccccc3)c(-c3ccccc3)[nH]2)cc1 | . | . | 28µM | . | . | .
CCOc1ccc(NC(=O)C(CC)n2nc(-c3ccc(C)c(C)c3)ccc2=O)cc1 (stereo not drawn) | / | . | / | / | . | .
COc1ccc(C)cc1NC(=O)C1CCN(S(=O)(=O)Cc2ccccc2)CC1 | / | . | / | / | . | .
Cc1cccc(CSc2ccc3nnc(-c4cccs4)n3n2)c1 | . | . | . | . | . | .
CCCCCCCCn1c2c(c(=N)c3ccccc31)CCC2 | .[15.4 µM] | . | . | . | . | .
COc1cccc(NC(=O)C2CCCN(c3nnc(-n4c(C)ccc4C)s3)C2)c1 (stereo not drawn) | / | . | / | / | . | .
O=c1c(Cl)c(N2CCCCC2)cnn1-c1nc2ccccc2[nH]1 | . | . | . | 1.6µM | . | .
NC(=O)c1ccccc1N/C=C1\CCCCC1=O | . | . | 50µM | . | . | .
CS(=O)(=O)N(CC(=O)O)c1ccccc1 | / | / | / | . | / | /

Assay outcomes deposited in PubChem BioAssay by National Center for Advancing Translational Sciences (NCATS).
